These results are taken from PubChem BioAssay AID1347146 (National Center for Advancing Translational Sciences (NCATS), 2019).

Results filed as inconclusive are left out. Where a call stands in place of a potency, no number is given. Active and inactive are the calls of the source. The call rests on the fitted dose curve; in most records, active means well fitted inhibition curve with a large enough effect; inconclusive means small, poorly fitted or top-dose-only effect; inactive means no such curve, though single readings can be large or run the other way.
Potency means the concentration at half of the fitted maximal effect.

Nicotinamide N-methyltransferase (Homo sapiens), sequence (P40261 whole entry, looked up): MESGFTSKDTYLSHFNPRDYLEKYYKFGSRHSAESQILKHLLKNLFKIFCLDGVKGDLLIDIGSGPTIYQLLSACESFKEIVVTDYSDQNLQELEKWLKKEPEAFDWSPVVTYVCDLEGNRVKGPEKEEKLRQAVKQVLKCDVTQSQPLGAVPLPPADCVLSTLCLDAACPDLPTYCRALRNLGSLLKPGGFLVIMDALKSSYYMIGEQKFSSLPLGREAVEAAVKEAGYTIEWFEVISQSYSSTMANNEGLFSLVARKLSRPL

The target of the assay is Nicotinamide N-methyltransferase (Homo sapiens) (UniProt P40261). Put plainly: qHTS Assay for Inhibitors of N-terminal methyltransferase 1 (NTMT1): NNMT MTaseGlo counterscreen assay. The note with it: NNMT enzyme, MTase-Glo luminescence counterscreen; series mostly up to 57.1 µM. An excerpt:
Assay Submitter (PI): Rong Huang Ph.D, Purdue University, West Lafayette, IN 47907
The N-terminal methytransferase 1 is the first methyltransferase that methylates protein alpha-N-amines and plays an important role in regulating cell mitosis, chromatin interactions and DNA repair. It is observed to be over-expressed in various cancer patient tissues like malignant melanoma and colorectal cancer tissues. Knockdown of NTMT1 in cancer cells causes cell mitotic defects and enhances sensitivity to DNA damaging chemotherapeutics. […] These critical cellular processes in which NTMT1 is implicated, coupled with emerging links to cellular dysfunction, strengthen the inference that NTMT1 is a compelling novel anticancer target. Progress have been made in understanding the molecular properties of NTMT1 and the biological consequences of protein alpha-N-terminal methylation, but there are no specific small molecule probes available for NTMT1 to fully characterize its MTase activity. To address this unmet need, a panel of assay is created and established to enable quantitative high-throughput screening (qHTS) for novel, potent, and selective small molecule NTMT1 inhibitors. Two orthogonal qHTS that use different reagents (ThioGlo vs. MTaseGlo) are developed for primary robotic screening against the NCATS chemical library of more than 400,000 small molecules. Identified inhibitors are reacquired, validated, and further characterized.
MTaseGlo Assay is a luminescence screen that measure the activity of methyltransferases based on the reaction product S-adenosyl homocysteine (SAH). The substrate SAM is converted to SAH upon enzyme activation. MTase-Glo reagent and detection solution convert SAH to ATP and measure the light from the luciferase reaction. Nicotinamide N-methyltransferase (NNMT) is a cystolic enzyme that catalyzes the transfer of a methyl group from the co-factor SAM onto the substrate, nicotinamide (NA) to form 1-methyl-nicotinamide (MNA) and SAH. NNMT MTaseGlo assay is used as a counterscreen to evaluate selectivity of identified inhibitors.
Early Translation Branch (ETB)
National Center for Advancing Translational Sciences (NCATS)
National Institute of Health (NIH)
NNMT enzyme, SAM, NA, and control is provided by the Huang laboratory.
In brief, 3 µL of enzyme mixture (final concentrations of 125 nM and 100 µM for NNMT and SAM, respectively) into all wells of a 1,536-well solid-bottom white plate (Greiner Bio One, Monroe, NC). 23 nL of DMSO or compound (final concentration range 234 nM to 143 microM) was transferred via Wako Pin-tool (Wako Automation, Richmond, VA) and incubated (RT) for ~15 minutes. Next, 1 µL of substrate (final concentration 1 µM NA) or buffer was dispensed, and the reaction proceeded for 30 minutes (RT, protected from light) followed by a 1 microL addition of [5X] MTase-Glo Reagent(R). Samples were incubated (RT, protected from light) for 30 minutes to allow for SAH to be converted to ADP, followed by a 5 microL addition of [1X] MTase-Glo Detection Solution(R) to allow for ADP to be converted to ATP, which was then detected with a luciferase reaction. Samples were centrifuged for 15 seconds at 1,000 RPM's, followed by a RT incubation for 30 minutes. Plates were then read using Luminescence optics on a ViewLux detector. Data were normalized to no-enzyme (0% activity) and no-inhibitor (DMSO; 100%) controls, and the resulting percent inhibition data were fitted to a 4-parameter Hill equation using Graphpad Prism.
On to `CC(C)(C)c1cc(C=C(C#N)C#N)cc(C(C)(C)C)c1O`, for which the Potency result was “inactive”.
Take `C[N+]1(C)CCN(c2ccccc2)CC1`: the Potency entry was “inactive”.
On to `CC(N)[C@H](O)c1ccc(O)c(O)c1` (stereo not given in full), for which the Potency result was “inactive”.
As to `CN[C@@H]1C[C@@H](c2ccc(Cl)c(Cl)c2)c2ccccc21`, the Potency entry is “inactive”.
As for `COc1ccc2c(c[n+](C)c3c4cc5c(cc4ccc23)OCO5)c1OC`, the Potency was 12.6 µM (active).
As for `c1ccc(CCCN2CCN(CCOC(c3ccccc3)c3ccccc3)CC2)cc1`, the entry is “inactive”; as for `C[N+]1(C)C2CCC1CC(OC(=O)c1c[nH]c3ccccc13)C2` (stereo not given), “inactive”.
Consider `O=[N+]([O-])c1ccc2nc(N3CCNCC3)ccc2c1`, for which the Potency result was “inactive”.
As for `C[N+](C)(C)CC#CCN1CCCC1=O`, the Potency result was “inactive”.
The value for `CC(C)=CCOc1c2occc2cc2ccc(=O)oc12` was “inactive”.
For `CC(=O)c1c(O)c(C)c(O)c(Cc2c(O)c3c(c(C(=O)/C=C/c4ccccc4)c2O)OC(C)(C)C=C3)c1O`, the Potency result is “inactive”.
Turning to `NC(N)=Nc1ccc2[nH]c3c(c2c1)C[C@@]1(O)[C@H]2Cc4ccc(O)c5c4[C@@]1(CCN2CC1CC1)[C@H]3O5`, the Potency result is “inactive”.
As for `CCCN(CCC)[C@H]1CCc2c(F)ccc(O)c2C1`, the entry is “inactive”; as for `Clc1ccc(N2CC3CCC(C2)N3)nn1`, “inactive”; as for `Ic1ccccc1CNC1C2CCN(CC2)C1C(c1ccccc1)c1ccccc1` (stereo not given), “inactive”.
Turning to `N#CC(C#N)=Cc1ccc(O)c(O)c1`, the Potency result was “inactive”.
Take `NC(=O)CI`: the Potency result is “inactive”.
For the molecule `COC[C@H]1OC(=O)c2coc3c2[C@@]1(C)C1=C(C3=O)C2CCC(=O)[C@@]2(C)C[C@H]1OC(C)=O` (stereo not given in full), the Potency result was “inactive”.
As for `O=[N+]([O-])c1cc(O)c(O)c([N+](=O)[O-])c1`, the Potency result is “inactive”.
Turning to `CCn1cnc2c(Nc3cccc(Cl)c3)nc(N[C@@H]3CCCC[C@@H]3N)nc21`, the Potency result is “inactive”.
As to `CNCCc1c[nH]c2ccc(O)cc12`, the Potency result is “inactive”.
Regarding `NCC(O)c1cc(O)c(O)cc1F` (stereo not given), the Potency entry is “inactive”.
The value for `O=C1CC[C@@]2(O)C3Cc4ccc(O)c5c4C2(CCN3CC2CC2)[C@H]1O5` (stereo not given in full) was “inactive”; that for `NC1CCc2cc(O)c(O)cc2C1` (stereo not given) was “inactive”; that for `CC(N)Cc1c[nH]c2ccc(O)cc12` (stereo not given) was “inactive”.
